# Bioassay records: PubChem BioAssay, The Scripps Research Institute Molecular Screening Center
# Shown are actives, neighbours in structure and some others; about 4.1% of the full set was active somewhere.
# LEDGF integ inh = blocks HIV-1 LEDGF/p75-dependent DNA integration; inhibition, % at 3.7 µM; AID 743269; 370,000 tested, 0.64% active; TR-FRET IN-LEDGF/p75 DNA integration, Eu/Cy5;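 active means inhibition above the screen-wide mean plus 3 SD, cut at about 13% in these data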;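 further: signal is the Cy5 over europium emission ratio at 671 and 618 nm; 0% = plate median of compound wells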
# MBD2 DNA inh = inhibitors of human MBD2 binding to methylated oligonucleotide | Q9UBB5 | TR-FRET | inhibition, % at 4.4 µM | 370,000 tested, 0.31% active | AID 686964; in the data active means inhibition above about 13%
# UHRF1 binding = human UHRF1 methylated DNA binding inhibitors; Q96T88; UHRF1 binding to methylated oligo, TR-FRET; inhibition, % at 4.4 µM; 370,000 tested, 0.75% active; AID 687016;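 further: UHRF1 SRA domain binding a hemimethylated CpG hairpin DNA probe; 0% = median of test compound wells and 100% = reference inhibitor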
# ABHD5-PLIN5 inh = blocks binding of human ABHD5 to perilipin-5 | Split G. princeps luciferase complementation, luminescence, 4 h | inhibition, % at 4 µM | 360,000 tested, 0.78% active | Q00G26+Q8WTS1;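 active means inhibition above the mean inhibition across every tested compound plus 3 SD, cut at about 22% in these data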;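 further: 0% = DMSO only wells and the 100% control is not disclosed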
# rCAG binder = molecules binding r(CAG) RNA repeats. inhibition, % at 3 µM. r(CAG) RNA repeat, TO-PRO-1 dye displacement fluorescence. 370,000 tested, 1.3% active. AID 651821;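 active means inhibition above the plate cutoff, the mean of all test compounds on that plate plus 3 SD, cut at about 35% in these data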;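 further: 0% = DMSO alone and 100% = 100 µM mitoxantrone as full dye displacement; higher means more dye released from RNA so lower well fluorescence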
# PRMT1 FP inh = PRMT1 (human) inhibition, primary screen. Q99873. recombinant PRMT1, activity-based probe fluorescence polarization. inhibition, % at 2.79 µM. 370,000 tested, 1.3% active;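 active means inhibition above about 21% made by adding two undisclosed values, limit read from the data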
# ABHD5-PLIN5 conf = ABHD5-PLIN5 interaction inhibition, confirmed. shares compounds with ABHD5-PLIN5 inh. biochemical ABHD5-PLIN5 interaction, luminescence. inhibition, % at 4 µM. 2,200 tested, 67% active; in the data active means inhibition above about 23%;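 further: 0% = DMSO vehicle wells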
# HNF4 split-luc = HNF4 split-luciferase signal hit, counter-screen; HNF4 dimerization, luminescence, biochemical; inhibition, % at 4 µM; shares compounds with ABHD5-PLIN5 inh; AID 651674; 2,200 tested, 77% active;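 active means mean inhibition across replicate wells exceeding the computed hit threshold, cut at about 13% in these data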;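 further: light from luciferase halves that rejoin when HNF4 fusion proteins dimerize; 0% = DMSO only wells and the 100% control is not given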
# rCAG bind conf = r(CAG) RNA repeat binding, confirmation | shares compounds with rCAG binder | AID 652065 | TO-PRO-1 dye displacement fluorescence | inhibition, % at 3 µM | 4,300 tested, 70% active;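 active means inhibition above a per-plate cutoff, the mean inhibition of sample wells plus 3 SD, cut at about 35% in these data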;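 further: loss of TO-PRO-1 fluorescence as compound displaces dye from 1x1 AA loop RNA; 0% = DMSO only wells and 100% = 100 µM mitoxantrone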
# DNA CAG counter = counter-screen for rCAG RNA binders: DNA CAG dye complex inhibitors; 4,300 tested, 94% active; shares compounds with rCAG binder; d(CAG) DNA oligo TO-PRO-1 dye displacement, fluorescence; inhibition, % at 3 µM;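 active means inhibition above its plate's cutoff, the mean test-well inhibition plus 3 SD, cut at about 4.8% in these data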;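 further: 0% = DNA dye mix with DMSO and 100% = 100 µM mitoxantrone; hits displace the dye from DNA and so lower well fluorescence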
# PRMT1 inh conf = confirmation of human PRMT1 inhibitors. 3,300 tested, 42% active. inhibition, % at 2.79 µM. recombinant His-PRMT1, activity-based probe fluorescence polarization. shares compounds with PRMT1 FP inh;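 active means mean inhibition across replicates above the hit cutoff derived for the earlier primary screen, cut at about 22% in these data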
# UHRF1 ctr MBD2 = counter-screen for MBD2 inhibitors: human UHRF1 methylated DNA binding inhibitors. UHRF1 binding to methylated oligonucleotide, TR-FRET. 1,000 tested, 25% active. shares compounds with MBD2 DNA inh. inhibition, % at 4.4 µM;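 further: UHRF1 SRA domain binding a labeled hemimethylated CpG hairpin DNA; 0% = vehicle only and 100% = reference inhibitor with vehicle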
# MBD2 confirm = MBD2-DBD methyl-DNA binding inhibition, TR-FRET confirmation; shares compounds with MBD2 DNA inh; TR-FRET MBD2-DBD binding to methylated oligonucleotide; inhibition, % at 4.4 µM; 1,000 tested, 26% active; in the data active means inhibition above about 14%
# IN multimer act = HIV-1 integrase multimerization activation, counter-screen | activation, % at 7.7 µM | TR-FRET HIV-1 integrase multimerization, biochemical | 2,000 tested, 17% active | shares compounds with LEDGF integ inh; in the data active means activation above about 8.9%
# TR-FRET interf = optically interferes with TR-FRET readout in LEDGF counter-screen. TR-FRET optical interference counterscreen, HIV-1 IN multimerization. 2,000 tested, under 10 active. inhibition, % at 7.7 µM. shares compounds with LEDGF integ inh;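 active means inhibition above the mean over all tested compounds plus 3 SD, which no compound reached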;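 further: 0% = integrase with antibodies and DMSO and 100% = antibodies without integrase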
# IN-LEDGF confirm = LEDGF/p75-dependent HIV-1 integration inhibition, confirmation | shares compounds with LEDGF integ inh | 2,000 tested, 36% active | inhibition, % at 3.7 µM | TR-FRET LEDGF/p75-dependent HIV-1 integration, biochemical; in the data active means inhibition above about 14%
# An asterisk follows results filed as active; . = not tested or not shown. Unless noted, no stated cut-off is given here; in the data, active means inhibition above about 21%; inactive means the rest.
SMILES,LEDGF integ inh,MBD2 DNA inh,UHRF1 binding,ABHD5-PLIN5 inh,rCAG binder,PRMT1 FP inh,rCAG bind conf,DNA CAG counter,others
CC(C)(C)NC(=O)C1CN=C(c2ccccc2)c2cc(Cl)ccc2N1C(=O)C1CCC1 (stereo not given),-0.8,3.0,-1.4,.,3.1,-2.3,.,.,
COP(=O)(OC)C(C)NC(=O)OCc1ccccc1 (stereo not given),-2.2,-1.2,3.8,.,.,0.5,.,.,
CN1C(=O)C(=Cc2cn(CC#N)c3ccccc23)C(=O)N(C)C1=O,15.8*,-1.1,1.6,29.1*,5.7,31.5*,.,.,ABHD5-PLIN5 conf=22.5*;HNF4 split-luc=20.7*;PRMT1 inh conf=11.0;IN multimer act=0.2;TR-FRET interf=-0.9;IN-LEDGF confirm=-4.7
O=C1NC(=O)N(Cc2ccccc2Cl)C(=O)/C1=C/c1cccs1,3.4,-2.6,-3.9,-0.8,55.6*,7.8,3.2,1.8,
O=[N+]([O-])c1ccc(Cl)c([N+](=O)[O-])c1,3.0,2.5,-1.2,13.7,0.6,1.4,.,.,
O=C(N/N=C/c1c(O)n(C2CC2)c(=S)[nH]c1=O)c1ccccc1O,-4.5,2.3,-2.0,5.2,37.8*,0.7,21.0,6.0*,
C=C1C(=O)OC2C1CCC(C)C1(O)C=CC(=O)C21C (stereo not given),-1.3,-2.1,0.5,3.4,5.9,3.0,.,.,
Cc1cc(C=C2C(=O)NC(=S)NC2=O)c(C)n1C1CCCC1,4.4,-0.6,-6.2,17.4,34.8*,6.8,23.2,9.6*,
C=C1C(=O)O[C@H]2C[C@@H](C)[C@@H]3C=CC(=O)[C@@]3(C)C[C@H]12,-0.7,0.5,-2.5,.,-0.9,1.2,.,.,
O=C(N/N=C/c1c(O)n(CCC2=CCCCC2)c(=O)[nH]c1=O)c1ccccc1,-1.9,-3.7,-3.2,-11.3,46.4*,-0.6,40.3*,10.9*,
Cc1cc(OCC(=O)NC(Cc2ccc(Cl)cc2)C(=O)O)c2c3c(c(=O)oc2c1)CCC3 (stereo not given),-2.2,-4.9,-0.3,-9.3,54.3*,3.6,53.7*,15.5*,
O=C1NC(=O)N(Cc2ccco2)C(=O)/C1=C/C=C/c1ccco1,92.1*,74.2*,99.7*,46.0*,50.0*,61.4*,32.0,14.2*,ABHD5-PLIN5 conf=98.4*;HNF4 split-luc=79.6*;PRMT1 inh conf=12.7;UHRF1 ctr MBD2=55.3*;MBD2 confirm=29.6*;IN multimer act=6.8;TR-FRET interf=-24.3;IN-LEDGF confirm=55.8*
